In the supplement of paper PMC12632987:

B1: usp_38_diff_out_4_12_560 (protein)
chain: AEEEHKKKLEEAKKELEKLSEELKELADKKLEEVKEKKDKATLKEAEKEINEKITELAEKTLKALELAETDEDLQKILDLYDDTATYVSEKAAEMREILK
B2: usp_38_diff_out_4_99_564 (protein)
chain: MKEEMVKKVKELKKEAEELLKKAKEAFKLSHEERKKVAEELSKELDELAKELGKIYFEARDTGDKELIKAVNKEADEFVKAYNEAAKELNLLRHEVLEEE
B3: usp_38_diff_out_4_126_544 (protein)
chain: SREAEFAALRAEAEAALAEAERLLAEARAELDKDPEKALELLDRAWDALGRAAALLREMRRIAADDPALRAELAALRARLDALIDEFTAAATEIYEKIAE
B4: usp_38_diff_out_4_126_549 (protein)
chain: DREKQAEELEKKLEEALKKAKEYLKKAKELLDKDKEETLKALDKSWEALGKASELLRELRRIAIDDPELRERYKKLLEEANKLVDEFTKAAEEIYLKLSE
B5: usp_38_diff_out_3_65_533 (protein)
chain: KVEELLKKAEEKLKEAEKKIRELEERVETDPSLTEEEVNAMLDEAADLIVEAGKYIREAKKLNPDEEQKKRIEELEKRLDEVIDLYVEAGERAFLAVGER
B6: usp_38_diff_out_4_12_562 (protein)
chain: SMEEKEKKVKEALEEMKKLSEEAKEKAKKAAEEAKKTGNLAEFNKKMNELINKLTEKTLEVLEKLAELGDEESIEEVLKITSETFTYISQLAAEVKKAAA
B7: usp_38_diff_out_4_126_543 (protein)
chain: DREKAFDELAKEAEALMKEAKEYLEKAKEAMDKDPEKAKEYLDKAYEALGKLSKALREMRRIARDDPELRKRYKELLKKANELVSEFTKVAEELLLKLSE
B8: usp_38_diff_out_4_12_556 (protein)
chain: SPEEEEEARERALRELEERSRRLREEAERLLARVKETRDEATYKEANERLNKGLTELAELTLRTLELTDDDEELERILRLTDETFRYVSEKAAEMRELMK
B9: usp_38_diff_out_3_65_532 (protein)
chain: KVEELLKKAEEKLEEAEKKIKELEKRVKEDPNITEEEVNEMLDEAADLIVEAGKYIREAKKLNPDEEQQERIKELEERLDEVIDLYVKAGEAGFLAVGER
B10: usp_38_diff_out_4_12_554 (protein)
chain: SAEERRRRFEEALREMERLHRETIEKLEELKEELKKTKDEKVLEEAEKLANEALSRLAELTTRALEEAENDEEVQEILDLYSRHVDEIVTLMNEMKKIMK
B11: usp_38_diff_out_4_126_546 (protein)
chain: SRKEEFEKLKKEAEEKMKEAKKLLAEALAALDKDPEKALALLDKAWDALGEAAALLREMRRIAADDPELRKEVKKLEEELDELIDEFTEAATRIYLKIAE
B12: usp_38_diff_out_4_12_555 (protein)
chain: SAEEEKEKLEKLKEELKKKSEELKELADKLLAEVKEKKDRATYKKAEEELNKKLTELAELTLETLEATDDDEELEEILKLTDETFTYVSEKAAEMREIMK
B13: usp_38_diff_out_3_65_541 (protein)
chain: EIEKLLKEAKKYLEEAKKIIEELRERTRTDPTLTIEEVNEMLDKAADLLVKAGEYIEKAKKLNPDEKQKKEIEKLKKELEELLDEYVEAGEEAYLAVGER
B14: usp_38_diff_out_4_12_558 (protein)
chain: SEEERKKKREEALKELKKLSEDAKATADKLLAEVKKKKDKATLKAANATLNDLLTKLAEKTLEALELAENDEELEEILKIYDDTATYITTKAAEMKAVLK
B15: usp_38_diff_out_3_65_539 (protein)
chain: KVEELLERAQEHLEKAEELVEGLRERTATDPTLTIDEVVAMLDEAADHLVAAAQDIEEAKKLDPDEEQQERLEELQERLDRLIDEYERAGREAFLAVGER
B16: usp_38_diff_out_3_65_534 (protein)
chain: EVEELLKEAQKKLKEARAIIEALRERVESDPTITIDEVNARLDEAADKIVEAGQYIREAKKLNPDEEQKKKIEELEKELDEVLDEYRETAEFAFLRVAER
B17: usp_38_diff_out_4_126_545 (protein)
chain: SREEEFKKLEKEAEKKIEEAKKLLEEALKELDKDPEKALELLDKAWDALGEAAKLLREMRRVAADDEELRKRYKELEEKLDKLIDEFTKAATYIFEKIAE
B18: usp_38_diff_out_4_12_557 (protein)
chain: AEEEREREFKRKREELKRLSEETKERADKLLEEVKKKKDKATLKEATKKLNEDLTKLAELTLETLELAETDEEVQEILDLFDDTATYVSEKAAEMKEILK
B19: usp_38_diff_out_3_65_537 (protein)
chain: EVEELLEEAERRLEEARELIEALRREVESDPSLTIDEVNARLDEAVDLLVEAGEAIRRARRLDPDPEQRERLEELERRLDEVLRLYRETAEFAFLTVAER
B20: usp_38_diff_out_4_126_548 (protein)
chain: SREEEFEKLKEEANKKMKEAKELLEKAKKLLDKDKEEALKYLDEAAEKLGEASKLLRKMREVAKGDEELRKEYKELLEKLNELVDEYTKVATEIYLALAE
B21: usp_38_diff_out_4_12_561 (protein)
chain: SEEERKKIAEEALEEMEKKSKEVKEKAKKAKEEAIKTKDLAAFNKKMNELIKELTDLTLEKLEKLAEIGDDETIEEILRIAGETFKELSKLAKEVKEAAK
B22: usp_38_diff_out_4_126_550 (protein)
chain: SMKEELEKKLEEAKKLAEEALKAAARLVELAATDPSKVAEARAELDALIAAFTKAANEALKLARKDGKYKEEVTKEIDKLTDEVVEAEGKAVEAVAEALA
B23: usp_38_diff_out_4_12_553 (protein)
chain: AAEERQKALEKALAEMQKLHEETVKKLKELLEELKKTKKEEILKEAEKLANDALTKLAELTTKALELAETPEEQQAILDLYAQQVTEIVTLMQEAKEAMK
B24: usp_38_diff_out_3_65_542 (protein)
chain: KVEELLKKAEEKLKEAREKIRELRERVETDPELTEEEIVEMLDEAADLLVEAGEYIREAKKLNPDEEAKKKIKELEKELEELIDEYVEAGERAFLAYGER
B25: usp_38_diff_out_4_126_547 (protein)
chain: GREKEFEKLKKEAEELLKKAKELLEKAKEALDKDPKKAQEYLDKALEYLGKLAKLLREMRRVAEGDPELQKEVKELQKKADELVDEYTKAAEEIYLALAE
B26: usp_38_diff_out_3_65_538 (protein)
chain: EVQKLLEEAQKLLDEATKIIDELKERVESDPTLTIDEVNEMLDKAADKIVAAGEKINEAKKLNPDEEQKKQIEELEKRLDEVIEKYREAAEYAFLRVAER
B27: usp_38_diff_out_4_12_551 (protein)
chain: SAEERRRKREEALERLRRLAEEATREAERLKKEVEEKKDEATLEEALKRANELITELSEATLEALELAENLEEVEEVLRLAEPAFDALAELRVKIEEARK
B28: usp_38_diff_out_3_65_540 (protein)
chain: EVQELLERAERHLEEAEEIIEELERRTETDPTLTIDEVVEMLDEAADHLVAASEDIKEAKKLNPDEEQKKRIEELEKRLDELIDRYVEAGERAFLAVGER
B29: usp_38_diff_out_3_65_536 (protein)
chain: EVEKLLEEAKKYLEEARKIVEELRREVEEDPTITIDEVNEKLDEAADKIVAAGQKIREAKKLNPDEEQKKQLEELEKELDEVLELYRETAEYAFLKVAER
B30: usp_38_diff_out_4_12_559 (protein)
chain: AEEEHKEALEKAKEELKKLSEETIKLAKELLEKVKKEKSRATLKEANEKLNKKITELAEATLKALELAETDEELQEILDLWDKTSTEISRLAKEMREILK
B31: usp_38_diff_out_3_65_535 (protein)
chain: KIEELLKEAEKYLEEAEKLVEELRRRVESDPTLTIDELNARLDEAADLIVKAGQKIREAKKLNPDEEQKKKLKELEKRLDEVLKKYREAAEEGFLRVAER
B32: usp_38_diff_out_4_12_552 (protein)
chain: AEEERRKELEELLREMEELTEETVARMKELLKELKETKDEEVYEELLKLAEEALTRLAELTTRALELAETDEELEEILRRYSEAVDEIVALMQEARKAMK

Target: T1, USP38, Q8NB14
T1 chain: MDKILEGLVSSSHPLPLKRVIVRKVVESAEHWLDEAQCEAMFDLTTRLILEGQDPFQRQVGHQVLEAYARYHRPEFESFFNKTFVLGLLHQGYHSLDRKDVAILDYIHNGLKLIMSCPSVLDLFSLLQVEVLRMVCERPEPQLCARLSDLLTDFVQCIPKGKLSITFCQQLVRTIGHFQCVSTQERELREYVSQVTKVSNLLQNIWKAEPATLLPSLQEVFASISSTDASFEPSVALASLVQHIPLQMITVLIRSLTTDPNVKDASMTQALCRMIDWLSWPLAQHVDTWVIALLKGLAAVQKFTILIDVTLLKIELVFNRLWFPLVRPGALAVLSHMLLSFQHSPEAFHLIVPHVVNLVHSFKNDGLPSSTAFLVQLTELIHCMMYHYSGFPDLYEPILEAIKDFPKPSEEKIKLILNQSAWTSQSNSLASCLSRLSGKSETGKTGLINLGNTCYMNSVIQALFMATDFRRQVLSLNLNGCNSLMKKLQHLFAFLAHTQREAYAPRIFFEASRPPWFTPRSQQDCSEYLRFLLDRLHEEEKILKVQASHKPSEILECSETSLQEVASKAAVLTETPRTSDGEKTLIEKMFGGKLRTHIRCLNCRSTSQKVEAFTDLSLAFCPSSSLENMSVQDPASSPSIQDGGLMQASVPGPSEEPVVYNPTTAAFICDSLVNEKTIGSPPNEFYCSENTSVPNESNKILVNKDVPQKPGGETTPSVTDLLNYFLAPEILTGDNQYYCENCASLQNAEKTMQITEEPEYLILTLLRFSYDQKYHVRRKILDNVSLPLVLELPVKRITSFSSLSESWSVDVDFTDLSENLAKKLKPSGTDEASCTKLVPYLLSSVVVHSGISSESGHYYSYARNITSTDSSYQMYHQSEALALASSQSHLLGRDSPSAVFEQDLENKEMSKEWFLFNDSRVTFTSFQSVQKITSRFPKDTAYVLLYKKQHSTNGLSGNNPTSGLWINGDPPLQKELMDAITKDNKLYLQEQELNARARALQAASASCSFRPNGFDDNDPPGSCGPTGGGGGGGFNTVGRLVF
Assay: median log2 fold change of GCK-ALFA target abundance (FLAG IP / Myc IP barcode read proportion) (log2 ratio); each designed protein is fused to an ALFA-tag nanobody in HEK293 cells to bring the named protein to FLAG-tagged glucokinase (GCK); Myc marks an untargeted standard; higher = target protein stabilised (more abundant)
Details: target protein: 3xFLAG-MCP-GCK-ALFA reporter; HEK293 landing pad (RPLP)
In short: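 An ALFA-nanobody-fused binder library was recombined into HEK293 landing-pad cells and induced with 2 μg mL^−1 doxycycline. Cells were transfected with a plasmid expressing a FLAG-tagged target and a Myc-tagged standard. After 48 h, lysates underwent anti-FLAG and anti-Myc immunoprecipitation, and circular RNA barcodes were reverse transcribed, amplified and sequenced. Target abundance is the per-binder median log2 ratio of FLAG to Myc barcode read proportions. Barcodes needed ≥10^−7 proportion in both replicates, binders ≥3 barcodes per replicate, and a 10^−6 pseudocount was added; the two replicates were pooled.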

Binder	median log2 fold change
B1	-0.0183
B2	-0.19
B3	-0.215
B4	-1.05
B5	0.0706
B6	-0.588
B7	-0.661
B8	-0.146
B9	-0.0854
B10	0.0829
B11	-0.11
B12	0.0256
B13	-0.0269
B14	0.037
B15	-0.504
B16	-0.0616

Binder	median log2 fold change
B17	-0.694
B18	-0.616
B19	-0.264
B20	0.358
B21	-0.892
B22	0.0827
B23	0.201
B24	0.499
B25	0.575
B26	-0.281
B27	-0.341
B28	0.111
B29	-0.223
B30	-0.371
B31	-0.384
B32	-0.539
